Several values for one entry are separate records, joined by “and”; a condition that tells them apart may be missing. Equal entries are not always repeated. Records with an inconclusive call do not appear. Some compounds were tested as several samples or in several runs, with calls that do not always agree. Activity calls are given as the source filed them. Unless noted, the call rests on the fitted dose curve; in most records, active means well fitted curve in the direction sought with a large enough effect in the repeat runs; inconclusive means weak or mixed curves; inactive means no such curve, though single readings can be large; an effect the other way counts as inactive or inconclusive.
Assays:
[1] = A CellTox Green Cytotoxicity Assay to monitor cytotoxicity in HepG2 cells - 32 hour (AID 1224883); conditions: CellTox Green fluorescence; series mostly up to 76.8 µM; further: nearly all actives have a fitted effect of over 50% in size; further: potency means the concentration at half of the fitted maximal effect
Outline: (§1)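 Fluorescent DNA-binding dye, 600 HepG2 cells/well, 5 h preincubation then compound in DMSO; same plates read at 0–40 h, 37 C.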

[2] = A CellTox Green Cytotoxicity Assay to monitor cytotoxicity in HEK293 cells - 8 hour (AID 1224884); conditions: CellTox Green fluorescence; series mostly up to 76.8 µM; further: nearly all actives have a fitted effect of over 35% in size
Outline: (§2)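 Homogeneous no-lysis format: HEK293 cell suspension mixed with CellTox Green reagent, seeded, incubated 5 h at 37 C/5% CO2, then dosed by pintool with compound in DMSO.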

[3] = qHTS RealTime-Glo MT Cell Viability Assay in HepG2 cells - 16 hour (AID 1224885); conditions: RealTime-Glo luminescence; series mostly up to 76.8 µM; further: nearly all actives have a fitted effect of over 50% in size; further: potency means the concentration at half of the fitted maximal effect
Outline: (§3)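 HepG2 suspension premixed with RealTime-Glo reagents is plated at 600 cells per well and left 5 h at 37 C/5% CO2. Compounds in DMSO then go in, and bioluminescence reflecting viable cell number is recorded over 40 h.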

[4] = qHTS RealTime-Glo MT Cell Viability Assay in HEK293 cells - 24 hour (AID 1224886); conditions: RealTime-Glo luminescence; series mostly up to 76.8 µM; further: nearly all actives have a fitted effect of over 50% in size; further: potency means the concentration at half of the fitted maximal effect
Outline: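 Reads taken at 0, 8, 16, 24, 32 and 40 h from the same wells. HEK293 cells (600/well) carried RealTime-Glo reagents from seeding, with compound added after a 5 h settle at 37 C.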

[5] = qHTS RealTime-Glo MT Cell Viability Assay in HEK293 cells - 8 hour (AID 1224887); conditions: RealTime-Glo luminescence; series mostly up to 76.8 µM; further: nearly all actives have a fitted effect of over 50% in size; further: potency means the concentration at half of the fitted maximal effect
Outline: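 Measured as luminescence from the same continuously cultured HEK293 wells at successive time points (0, 8, 16, 24, 32, 40 h) after compound addition. Reagent present from seeding; dosing at 5 h; incubation 37 C.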

[6] = A CellTox Green Cytotoxicity Assay to monitor cytotoxicity in HEK293 cells - 16 hour (AID 1224888); conditions: CellTox Green fluorescence; series mostly up to 76.8 µM; further: nearly all actives have a fitted effect of over 35% in size; further: potency means the concentration at half of the fitted maximal effect
Outline: as §2

[7] = qHTS RealTime-Glo MT Cell Viability Assay in HepG2 cells - 0 hour (AID 1224889); conditions: RealTime-Glo luminescence; series mostly up to 76.8 µM; further: nearly all actives have a fitted effect of over 50% in size; further: potency means the concentration at half of the fitted maximal effect
Outline: as §3

[8] = A CellTox Green Cytotoxicity Assay to monitor cytotoxicity in HepG2 cells - 8 hour (AID 1224890); conditions: CellTox Green fluorescence; series mostly up to 76.8 µM; further: nearly all actives have a fitted effect of over 45% in size; further: potency means the concentration at half of the fitted maximal effect
Outline: as §1

[9] = qHTS assay to identify small molecule antagonists of the estrogen receptor alpha (ER-alpha) signaling pathway using the BG1 cell line in the presence of 0.1 nM 17-beta-estradiol - cell viability counter screen (AID 1259241); conditions: VM7Luc4E2 (BG1) viability, CellTiter-Fluor protease, 22 h, 0.1 nM estradiol agonist added; series mostly up to 92.4 µM; further: nearly all actives have a fitted effect of over 40% in size; further: potency means the concentration at half of the fitted maximal effect
Outline: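 CellTiter-Fluor read (30 min, 37C) on ER-alpha/ERE-luc VM7Luc4E2 cells; 22 hr compound treatment; agonist 0.1 nM E2 final; same-well multiplex.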

[10] = qHTS assay to identify small molecule antagonists of the androgen receptor (AR) signaling pathway using the MDA cell line in the presence of 0.5 nM R1881 - cell viability counter screen (AID 1259242); conditions: MDA-kb2 viability, CellTiter-Fluor protease fluorescence, 16 h; series mostly up to 92.4 µM; further: nearly all actives have a fitted effect of over 45% in size; further: potency means the concentration at half of the fitted maximal effect
Outline: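 Human breast carcinoma MDA-kb2 cells, cultured without CO2, receive compounds alongside 0.5 nM (final) R1881 agonist. After 16 hr at 37C, viability is taken as live-cell protease signal.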

[11] = target: Androgen receptor (Homo sapiens) (UniProt P10275); test: qHTS assay to identify small molecule antagonists of the androgen receptor (AR) signaling pathway using the MDA cell line in the presence of 0.5 nM R1881 (AID 1259243); conditions: MDA-kb2 MMTV-luciferase, R1881 0.5 nM, 16 h; series mostly up to 92.4 µM; further: nearly all actives have a fitted effect of over 50% in size
Outline: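 Cells: MDA-kb2 (MMTV-luc). Stimulus: 0.5 nM R1881. Time: 16 hr, 37C, no CO2. Detection: ONE-Glo luminescence after 30 min at RT.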

[12] = qHTS assay to identify small molecule HDAC inhibitors (AID 1259364); conditions: HCT-116 HDAC-Glo I/II luminescence, 2 h; series mostly up to 92.4 µM;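 further: wild-type HCT-116 cells with endogenous class I/II HDAC activity; top concentration of the series differs between compounds; nearly all actives have a fitted effect of over 45% in size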
Outline: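 After a 2 hr compound incubation (37C, 5% CO2), HCT-116 cells seeded at 1,500/well the day before received HDAC-Glo reagent; signal read as luminescence after 30 min at room temperature.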

[13] = qHTS assay to identify small molecule HDAC inhibitors - cell viability counter screen (AID 1259365); conditions: HCT-116 viability, CellTiter-Glo ATP luminescence, 2 h; series mostly up to 92.4 µM; further: nearly all actives have a fitted effect of over 50% in size
Outline: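 To flag cytotoxic hits, 1,500 wild-type HCT-116 cells per well, plated the day before, receive test compounds for 2hr at 37 C before CellTiter-Glo reagent and a luminescence read.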

[14] = qHTS assay to identify small molecule agonists of the sonic hedgehog signaling (Shh) pathway - cell viability counter screen (AID 1259366); conditions: NIH/3T3 Gli1-Luc viability, CellTiter-Fluor, 24 h; series mostly up to 92.4 µM; further: nearly all actives have a fitted effect of over 50% in size; further: potency means the concentration at half of the fitted maximal effect
Outline: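 Fluorescence from CellTiter-Fluor reports live cells in this counter screen. NIH/3T3-derived Gli1-Luc reporter cells receive test compounds for 24hr at 37C; reagent goes in at 23hr.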

[15] = qHTS assay to identify small molecule antagonists of the sonic hedgehog signaling (Shh) pathway - cell viability counter screen (AID 1259367); conditions: NIH/3T3 Gli1-Luc viability, CellTiter-Fluor, 24 h; series mostly up to 92.4 µM; further: nearly all actives have a fitted effect of over 55% in size; further: potency means the concentration at half of the fitted maximal effect
Outline: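 Cytotoxicity was assessed in parallel with Shh reporter activity by measuring live-cell protease fluorescence (CellTiter-Fluor) in NIH/3T3 cells stably carrying Gli1-Luc, treated with compound under conditioned medium stimulation for 23 hr plus 1 hr reagent incubation.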

[16] = qHTS assay to identify small molecule antagonists of the sonic hedgehog signaling (Shh) pathway (AID 1259369; calls by dose curve; further: nearly all actives have a fitted effect of over 45% in size; further: potency means the concentration at half of the fitted maximal effect); conditions: NIH/3T3 Gli1-Luc reporter, Shh antagonist, luminescence 24 h; series mostly up to 92.4 µM
Outline: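 Gli1 transcriptional reporter (firefly Luc) in NIH/3T3 background, conditioned-medium activated. 24hr exposure, luminescence endpoint.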

[17] = target: Estrogen receptor (Homo sapiens) (UniProt P03372); test: qHTS assay to identify small molecule antagonists of the estrogen receptor alpha (ER-alpha) signaling pathway using the BG1 cell line in the presence of 0.1 nM 17-beta-estradiol (AID 1259244); conditions: VM7Luc4E2 (BG1) ERE-luciferase, antagonist mode, 0.1 nM E2, 22 h; series mostly up to 92.4 µM; further: nearly all actives have a fitted effect of over 50% in size; further: potency means the concentration at half of the fitted maximal effect
Outline: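 Seeding of stripped-serum-adapted VM7Luc4E2 cells, 24 h attachment, compound transfer, then 0.1 nM final 17beta-estradiol; after 22 h incubation, ONE-Glo reagent and luminescence reading.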

[18] = target: Estrogen receptor beta (Homo sapiens) (UniProt Q92731); test: qHTS assay to identify small molecule agonists of the estrogen receptor beta (ER-beta) signaling pathway (AID 1259377; active means well fitted activation curve with a large enough effect in the signal ratio in the repeat runs, not every such curve was filed as active; the % refers to the signal ratio); conditions: ER-beta-UAS-bla HEK293T, beta-lactamase FRET ratio, 16 h; series mostly up to 92.4 µM
Outline: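 Screening used GripTite ER-beta-UAS-bla cells held in 2% charcoal-stripped FBS medium. After overnight (16 hr) compound incubation at 37C, beta-lactamase activity was detected with a FRET substrate by fluorescence.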

[19] = qHTS assay to identify small molecule agonists of the sonic hedgehog signaling (Shh) pathway (AID 1259368; calls by dose curve;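 further: NIH/3T3-derived 3T3Gli1-Luc cells carrying a stable Gli1-driven firefly luciferase reporter; nearly all actives have a fitted effect of over 15% in size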); conditions: NIH/3T3 Gli1-Luc reporter, luciferase, 24 h; series mostly up to 92.4 µM
Outline: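 Stable NIH/3T3 Gli1-Luc reporter clone; 24 hr cpd exposure after a 4 hr settling period; luminescence endpoint.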

[20] = qHTS assay to identify small molecule phospholipidosis (PLD) inducers (AID 1259344; active means well fitted curve in the direction sought with a large enough effect; an effect the other way counts as inactive or inconclusive; further: potency means the concentration at half of the fitted maximal effect); conditions: HepG2 phospholipidosis, LipidTOX Red imaging, 24 h; series mostly up to 38.3 µM
Outline: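 Cells (HepG2, 900 per well) attach for 4 h, receive LipidTOX Red and compound together, incubate 24 h at 37 C, are fixed 30 min with paraformaldehyde/Hoechst, then imaged at one site per well.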

Measured: Potency

Estrogen receptor beta (Homo sapiens), sequence (Q92731 whole entry, looked up): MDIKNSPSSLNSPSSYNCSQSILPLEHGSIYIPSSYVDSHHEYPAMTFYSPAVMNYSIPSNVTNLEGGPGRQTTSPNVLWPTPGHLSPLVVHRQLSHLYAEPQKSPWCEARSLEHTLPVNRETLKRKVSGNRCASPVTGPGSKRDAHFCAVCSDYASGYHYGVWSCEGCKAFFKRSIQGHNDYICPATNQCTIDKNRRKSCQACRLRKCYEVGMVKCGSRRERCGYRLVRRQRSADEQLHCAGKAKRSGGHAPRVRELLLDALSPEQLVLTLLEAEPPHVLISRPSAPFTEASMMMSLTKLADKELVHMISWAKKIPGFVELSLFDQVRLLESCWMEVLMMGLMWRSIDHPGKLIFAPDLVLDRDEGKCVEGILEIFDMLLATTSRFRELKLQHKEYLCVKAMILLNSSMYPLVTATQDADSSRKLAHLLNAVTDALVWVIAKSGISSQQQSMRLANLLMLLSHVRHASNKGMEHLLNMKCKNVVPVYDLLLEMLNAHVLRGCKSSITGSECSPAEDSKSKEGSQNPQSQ
Androgen receptor (Homo sapiens), sequence (P10275 whole entry, looked up): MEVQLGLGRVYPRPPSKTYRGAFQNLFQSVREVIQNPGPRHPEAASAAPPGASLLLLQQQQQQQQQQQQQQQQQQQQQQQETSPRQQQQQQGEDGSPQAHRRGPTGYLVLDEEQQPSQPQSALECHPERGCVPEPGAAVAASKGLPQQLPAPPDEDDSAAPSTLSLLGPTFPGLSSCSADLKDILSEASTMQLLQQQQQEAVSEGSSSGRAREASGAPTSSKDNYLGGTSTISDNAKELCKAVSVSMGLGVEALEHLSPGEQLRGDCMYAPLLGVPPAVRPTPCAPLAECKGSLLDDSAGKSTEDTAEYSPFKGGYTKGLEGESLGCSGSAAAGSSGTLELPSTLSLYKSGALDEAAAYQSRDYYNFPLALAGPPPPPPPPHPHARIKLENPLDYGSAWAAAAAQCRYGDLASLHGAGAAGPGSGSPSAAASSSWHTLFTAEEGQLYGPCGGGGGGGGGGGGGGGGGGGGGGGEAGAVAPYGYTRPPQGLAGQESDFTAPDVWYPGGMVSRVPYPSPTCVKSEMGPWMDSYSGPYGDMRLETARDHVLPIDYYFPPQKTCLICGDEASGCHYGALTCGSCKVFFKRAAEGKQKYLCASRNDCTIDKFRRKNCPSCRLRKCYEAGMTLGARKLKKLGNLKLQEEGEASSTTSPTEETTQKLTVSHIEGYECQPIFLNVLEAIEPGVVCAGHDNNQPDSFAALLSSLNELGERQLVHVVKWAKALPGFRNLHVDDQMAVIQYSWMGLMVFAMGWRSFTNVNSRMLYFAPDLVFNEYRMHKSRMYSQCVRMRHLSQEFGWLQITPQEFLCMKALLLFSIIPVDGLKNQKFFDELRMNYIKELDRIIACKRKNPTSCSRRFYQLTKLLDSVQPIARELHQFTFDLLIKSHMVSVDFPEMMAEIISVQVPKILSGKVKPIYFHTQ
Estrogen receptor (Homo sapiens), sequence (P03372 whole entry, looked up): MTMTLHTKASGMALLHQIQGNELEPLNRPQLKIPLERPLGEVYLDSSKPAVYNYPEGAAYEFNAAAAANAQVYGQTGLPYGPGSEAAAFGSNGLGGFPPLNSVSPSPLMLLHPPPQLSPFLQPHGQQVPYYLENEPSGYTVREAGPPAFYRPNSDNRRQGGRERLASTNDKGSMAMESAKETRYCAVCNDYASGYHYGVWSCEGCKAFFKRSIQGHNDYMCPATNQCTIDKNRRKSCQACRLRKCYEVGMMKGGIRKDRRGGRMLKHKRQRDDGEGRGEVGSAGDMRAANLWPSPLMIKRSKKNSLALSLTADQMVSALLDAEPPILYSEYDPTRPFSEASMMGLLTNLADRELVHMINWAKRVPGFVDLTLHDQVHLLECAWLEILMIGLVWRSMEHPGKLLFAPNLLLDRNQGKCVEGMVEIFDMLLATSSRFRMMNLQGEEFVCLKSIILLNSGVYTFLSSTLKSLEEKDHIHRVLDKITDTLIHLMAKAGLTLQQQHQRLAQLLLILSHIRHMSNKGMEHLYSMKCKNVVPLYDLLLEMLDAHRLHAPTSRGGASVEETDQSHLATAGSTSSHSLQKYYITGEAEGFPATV

FC(Cl)(Cl)Cl
not listed: [17] | [18] | [19] | [20]
inactive: all other assays above

CCc1nn(C)c(C(=O)NCc2ccc(C(C)(C)C)cc2)c1Cl
active: [4] 0.049 µM | [5] 4.36 µM | [9] 0.77 µM | [10] 0.433 µM | [17] 0.0863 µM | [16] 38.6 nM
not listed: [11] | [14] | [15] | [19] | [20]
inactive: all other assays above

CCCN(CC)CC1COC2(CCC(C(C)(C)C)CC2)O1 (centres undefined)
not listed: [11] | [20]
inactive: all other assays above

CC(c1ccc(O)cc1)c1ccc(O)cc1
22.8 µM (active) and inactive: [16]
45.9 µM (active) and inactive: [4]
inactive and 61.1 µM (active): [14]
not listed: [11] | [18] | [20]
inactive: all other assays above

Nc1ccccc1C(=O)OC/C=C/c1ccccc1
active: [4] 24.6 µM | [5] 24.6 µM
not listed: [11] | [12] | [13] | [15] | [19] | [20]
inactive: all other assays above

ClC1=C(Cl)[C@]2(Cl)[C@H]3[C@H]([C@H]4C=C[C@H]3C4)[C@@]1(Cl)C2(Cl)Cl
not listed: [11] | [18] | [20]
inactive: all other assays above

COc1ccc(OC)c(CC(C)N)c1 (centres undefined)
not listed: [11]
inactive: all other assays above

C[As+](C)(C)CC(=O)[O-]
not listed: [15] | [20]
inactive: all other assays above

Cc1cc(C)c(C2=C(OC(=O)CC(C)(C)C)C3(CCCC3)OC2=O)c(C)c1
not listed: [11] | [12] | [20]
inactive: all other assays above

CCC(C)(C)C(=O)OC1=C(c2ccc(Cl)cc2Cl)C(=O)OC12CCCCC2
active: [7] 34.7 µM
not listed: [15] | [16] | [18] | [20]
inactive: all other assays above

COS(=O)(=O)c1ccc(C)cc1
not listed: [15] | [16] | [18] | [20]
inactive: all other assays above

C[C@H]1O[C@@H](O[C@H]2[C@@H](O)C[C@H](O[C@H]3[C@@H](O)C[C@H](O[C@H]4CC[C@@]5(C)[C@H](CC[C@@H]6[C@@H]5CC[C@]5(C)[C@@H](C7=CC(=O)OC7)CC[C@]65O)C4)O[C@@H]3C)O[C@@H]2C)C[C@H](O)[C@@H]1O
active: [4] 34.9 nM and 84.9 nM | [20] 2 µM
not listed: [11] | [18]
inactive: all other assays above

O=[N+]([O-])c1cc(C(F)(F)F)c(Cl)c([N+](=O)[O-])c1Cl
active: [1] 21.9 µM | [3] 38.9 µM | [4] 6.16 µM | [5] 11 µM | [6] 11 µM | [8] 54.9 µM | [9] 61.1 µM | [10] 27.3 µM | [17] 61.1 µM | [14] 13.7 µM | [15] 21.7 µM | [16] 4860 nM
inactive: [2] | [7] | [12]

N#Cc1ccccc1N
not listed: [11] | [20]
inactive: all other assays above
